For 14 molecules, growth results are on record in PubChem BioAssay (NCI).

Compounds without any hit were thinned out: in the full panel of roughly 83,000, 20% have a hit.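 The endpoint reported here, percent growth, reads 100 for growth as untreated, 0 for no net growth and -100 for all cells dead.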 A number with no mark means an inactive call. Active and inactive are the calls of the source. How the source made its calls: active means growth percent below 10; inactive means the rest.

Among the test systems are DU-145 prostate; K-562 leukemia; MALME-3M melanoma; MDA-MB-231 breast; SF-268 CNS; SF-295 CNS; SF-539 CNS; UACC-257 melanoma; M14 melanoma; RXF 393 renal.
Common to all, as to assay: NCI-60 one-dose screen, 48 h (100 = growth as untreated, 0 = no growth, -100 = all killed)
Conditions in all cases: 10 µM

As to `CC(=O)Nc1ccc(-c2cn(-c3cccc(C(=O)Nc4cc(CN5CCOCC5)cc(C(F)(F)F)c4)c3)nn2)cn1`, the growth was -40% (active) with DU-145 prostate; 0.612% (active) in the assay on K-562 leukemia; -97.1% (active) with MALME-3M melanoma; -95.7% (active) in the assay on MDA-MB-231 breast; -27.5% (active) with SF-268 CNS; -88.6% (active) in the assay on SF-295 CNS. Moreover, the values for the growth in the assay on SF-539 CNS, in the assay with UACC-257 melanoma and in the assay on M14 melanoma were -100% (active), -81.5% (active) and -90.3% (active), respectively.

Turning to `O=C1N/C(=N\c2nccs2)S/C1=C\c1cccs1`, the growth with DU-145 prostate was 53.2%; with K-562 leukemia it was 20.1%; in the assay with MALME-3M melanoma, 28.9%; in the assay with MDA-MB-231 breast, 47.6%; with SF-268 CNS, 44.7%; with SF-295 CNS, 13.4%. The figures for the growth in the assay on SF-539 CNS, in the assay on UACC-257 melanoma and with M14 melanoma were 21.8%, 49.6% and 9.09% (active), respectively.

As to `CC1(c2ccccc2)NC(=O)N(CC(=O)Nc2ccc(C(=O)/C=C/c3ccc(Cl)cc3)cc2)C1=O` (stereo unspecified), the growth was 28% with DU-145 prostate; 2.06% (active) in the assay with K-562 leukemia; 34.8% in the assay with MALME-3M melanoma; 13.6% in the assay with MDA-MB-231 breast; 19.7% with SF-268 CNS; 8.45% (active) in the assay on SF-295 CNS. Further, the results for the growth in the assay with SF-539 CNS, with UACC-257 melanoma and in the assay with M14 melanoma were -89.3% (active), 20.6% and -26.9% (active), respectively.

With `CCOC(=O)CNC(=O)CN(Cc1ccccc1)C(=O)[C@@]1(C)CCC[C@]2(C)[C@H]3CC4C(C(C)C)=C[C@]3(CC[C@H]21)[C@@H]1C(=O)CCC(=O)[C@H]41`, the growth was 92.6% in the assay with DU-145 prostate; 25.3% in the assay on K-562 leukemia; 83% with MALME-3M melanoma; 64.8% in the assay on MDA-MB-231 breast; 64.7% with SF-268 CNS; 54.4% with SF-295 CNS. Besides, the growth is 77.2% in the assay on SF-539 CNS, 70.2% in the assay with UACC-257 melanoma and 72.2% with M14 melanoma.

For `O=C1Nc2ccc(Cl)cc2/C1=C/c1ccc(OCc2ccccn2)cc1`, the growth was 87.8% in the assay with DU-145 prostate; 51% in the assay on K-562 leukemia; 38.5% in the assay with MALME-3M melanoma; 21.7% in the assay on MDA-MB-231 breast; 79.3% in the assay with SF-268 CNS; 84.5% with SF-295 CNS. The growth in the assay on SF-539 CNS was 73.5%; in the assay on UACC-257 melanoma, 118%; with M14 melanoma it was 89.9%.

On to `CCOc1ccc(/C=N/NC(=O)Cn2nc(Cc3ccc([N+](=O)[O-])cc3)c3onc(C)c3c2=O)cc1`, for which the growth is -15.2% (active) with DU-145 prostate; 62.5% with K-562 leukemia; -2.13% (active) in the assay with MALME-3M melanoma; -19.9% (active) in the assay on MDA-MB-231 breast; -8.68% (active) in the assay on SF-268 CNS; 1.32% (active) in the assay on SF-295 CNS. The growth is -64.5% (active) with SF-539 CNS, 70.3% with UACC-257 melanoma and 50.9% in the assay with M14 melanoma.

`CN(C)c1ccc(/C=C/C(=O)c2ccc(NC(=O)CN3C(=O)NC(C)(c4ccccc4)C3=O)cc2)cc1` (stereo unspecified): the growth is 75.3% in the assay with DU-145 prostate; 27.9% in the assay with K-562 leukemia; 80.3% in the assay with MALME-3M melanoma; 68.1% in the assay on MDA-MB-231 breast; 57.9% with SF-268 CNS; 54.9% in the assay with SF-295 CNS. For the same molecule, the growth in the assay with SF-539 CNS is 55.2%; in the assay with UACC-257 melanoma, 62.9%; in the assay on M14 melanoma, 51.5%.

For the molecule `CN1CCN(c2ccc(Nc3nc(N4CCN(S(=O)(=O)c5ccc(F)cc5)CC4)c4sccc4n3)cc2)CC1`, the growth in the assay on DU-145 prostate was -84% (active); in the assay with MALME-3M melanoma, -97.9% (active); with MDA-MB-231 breast it was -94.6% (active); with RXF 393 renal, -89.1% (active); in the assay on SF-268 CNS it was -72.3% (active); in the assay on SF-295 CNS, -88.5% (active). The growth is -100% (active) with SF-539 CNS, -86.1% (active) in the assay on UACC-257 melanoma and -56.9% (active) in the assay with M14 melanoma.

Regarding `CC(C)NC(=O)c1cc(-c2ccc(NC(=O)Nc3ccc(N4CCN(C)CC4)c(C(F)(F)F)c3)cc2)nc2cccnc12`, the growth in the assay on DU-145 prostate is -88.7% (active); in the assay with MALME-3M melanoma it was -96.3% (active); with MDA-MB-231 breast it was -91.6% (active); with RXF 393 renal it was -89.8% (active); in the assay on SF-268 CNS, -42.9% (active); in the assay with SF-295 CNS it was -96.5% (active). Besides, the values for the growth in the assay with SF-539 CNS, with UACC-257 melanoma and in the assay with M14 melanoma were -100% (active), -88.6% (active) and -86.6% (active), respectively.

Turning to `Cc1ccc(-c2cc(-c3cc4ccccc4nc3Cl)[nH]c(=O)n2)cc1`, the growth was 14.2% in the assay with DU-145 prostate; 1.33% (active) with K-562 leukemia; 38.5% with MALME-3M melanoma; -33.9% (active) with RXF 393 renal; 6.42% (active) in the assay on SF-268 CNS; 16.2% in the assay on SF-295 CNS. The results for the growth with SF-539 CNS, with UACC-257 melanoma and in the assay on M14 melanoma were -42.6% (active), 47% and 10.2%, respectively.

As to `Cc1nc2c(cnn2-c2ccccc2)c(=O)n1-c1ccc(NC(=O)c2ccc(F)cc2)cc1`, the growth was 80.7% with DU-145 prostate; 27.2% in the assay on K-562 leukemia; 68.4% with MALME-3M melanoma; 79.1% in the assay with RXF 393 renal; 88.9% with SF-268 CNS; 39.6% with SF-295 CNS. In addition, the growth is 85.5% with SF-539 CNS, 31.8% with UACC-257 melanoma and 62.9% in the assay with M14 melanoma.

For `CCCS(=O)(=O)c1oc(-c2ccc(F)cc2)nc1S(=O)(=O)c1ccc(F)cc1`, the growth with DU-145 prostate was -85.8% (active); in the assay on MALME-3M melanoma, -98.8% (active); in the assay on MDA-MB-231 breast it was -91.9% (active); with RXF 393 renal, -97.5% (active); in the assay on SF-268 CNS, 52.2%; with SF-295 CNS, 78.2%. The growth was -94.2% (active) in the assay on SF-539 CNS, -30.9% (active) in the assay with UACC-257 melanoma and -37.5% (active) in the assay with M14 melanoma.

With `COc1ccc2nc(Cl)c(-c3cc(-c4ccccc4)nc(=O)[nH]3)cc2c1`, the growth in the assay with DU-145 prostate is 26.1%; in the assay on K-562 leukemia, 4.96% (active); in the assay on MALME-3M melanoma it was 83.3%; in the assay with RXF 393 renal, 58.5%; in the assay on SF-268 CNS, 60.2%; with SF-295 CNS it was 64.4%. Further, the growth in the assay with SF-539 CNS was 11.3%; in the assay with UACC-257 melanoma it was 105%; with M14 melanoma, 81.9%.

Take `CN1CCc2c(sc3ncnc(N/N=C/c4cn(-c5ccccc5)nc4-c4ccc(Br)cc4)c23)C1`: the growth in the assay on DU-145 prostate is 56.2%; in the assay on K-562 leukemia it was 18.5%; with MALME-3M melanoma, 29.5%; in the assay with RXF 393 renal it was 83.6%; in the assay on SF-268 CNS, 67.2%; in the assay with SF-295 CNS, 72.9%. For the same molecule, the growth was 15.7% with SF-539 CNS, 29.9% with UACC-257 melanoma and 19.4% with M14 melanoma.
